Experimental data: PubChem BioAssay AID686978 (National Center for Advancing Translational Sciences (NCATS), 2013)
Among all 420,000 compounds or so, about 64,000 (15%) were called active. Another 27% or so got no clear call; they are omitted. The list is a sample of the results. A number with no mark means an inactive call. Calls come from the whole dose curve; as a rule, active = well fitted inhibition curve with a large enough effect; inconclusive = small, poorly fitted or top-dose-only effect; inactive = flat fitted curve, though single readings scatter.

Assay: qHTS for Inhibitors of human tyrosyl-DNA phosphodiesterase 1 (TDP1): qHTS in cells in absence of CPT; note: nearly all actives have a fitted effect of over 55% in size
Conditions: DT40 Tdp1-/- hTDP1 cells, no CPT, ATP luminescence, 48 h; activity change, negative = growth inhibition: at 46.2 µM (top of the series)
Outline: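 Growth kinetics read by CellTiter-Glo luminescence after ≥48 hr at 37 °C. Cells: DT40 Tdp1-/- stably carrying human TDP1, 400 per well, compound exposure in the absence of CPT (DMSO vehicle).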
% is set by controls: 0 for no effect and ±100 for the full control effect; potency is the fitted concentration of half-maximal effect.

Compound | activity change, negative = growth inhibition | Potency
CCCCCCCNc1ccc(/C=C/c2ccnc3ccccc23)cc1 |  | 10 µM (active)
Nc1nonc1-n1nnc(C(=O)N/N=C/c2c[nH]c3ccccc23)c1-c1ccccc1 | -12.4% | 
CCOC(=O)C1C(C)C(C(C)(C)C)N(S(=O)(=O)c2ccc(C)cc2)C1c1ccccc1 (stereo unspecified) |  | 16.4 µM (active)
O=C(NNc1cc(Cl)ccc1Cl)c1cccnc1Cl | -2.92% | 
CC(=O)Nc1cccc(C(=O)OCN2C(=O)c3ccccc3C2=O)c1 | 9.39% | 
CCOC(=O)N1CCN(S(=O)(=O)c2ccc(Br)cc2)CC1 | 2.06% | 
O=C(Nc1ccccc1C(=O)NCCCn1ccnc1)c1ccc(Cl)cc1Cl | -27.3% | 
Cc1ccc(OCC(=O)NCCCNC(=O)c2cccnc2)cc1C | -16.4% | 
COc1cccc(-c2cnc(C(O)c3ccccc3OC)[nH]2)c1 (stereo unspecified) | -18.7% | 
CCCNC(=O)N1CCN(C(=O)NCCC)CC1 | 4.59% | 
O=C(O)c1cnn2c(C(F)(F)F)cc(-c3ccccc3)nc12 | -14.2% | 
Cc1ccc(NC(=O)[C@H](Cc2ccccc2)NC(=O)CC[C@H]2O[C@@H](n3ccc(=O)[nH]c3=O)[C@H](O)[C@@H]2O)cc1C | 3.83% | 
COc1ccc2[nH]c(=S)cc(C)c2c1 | -20.7% | 
O=C(CSc1nc(C2CC2)nc2ccccc12)Nc1cccc(O)c1 | -15.2% | 
CCc1nn(CC(=O)N2CCN(CC)CC2)c(=O)c2cccn12 | -0.686% | 
Cn1c(SCC(=O)c2cccs2)nnc1-c1ccco1 | 0.382% | 
O=C(NCCc1c[nH]c2ccccc12)C1CCN(Cc2ccc(Br)cc2)CC1 |  | 16.4 µM (active)
CC(=O)Nc1ccc(NC(=S)NC(=O)c2ccc([N+](=O)[O-])c(C)c2)cc1 | -9.77% | 
Cc1cc(SCc2c(F)cccc2Cl)nc(=O)[nH]1 | -21.7% | 
CCOc1ccc(CCN2C(=S)N([C@@H](CC(C)C)CN3CCC[C@@H]3CN3C(=S)NC[C@@H]3Cc3ccc(O)cc3)C[C@@H]2CC(C)C)cc1 |  | 23.1 µM (active)
Cc1c(/C=N\NC(=O)c2cc3ccccc3o2)c2ccccc2n1C |  | 3.66 µM (active)
CCC(=O)c1ccc(OCC(O)CN2CCN(c3cccc(C(F)(F)F)c3)CC2)cc1 (stereo unspecified) |  | 25.9 µM (active)

Compound | activity change, negative = growth inhibition | Potency
COc1ccc(-c2nc3n(c(=O)c2C#N)CCS3)c(OC)c1 | 9.93% | 
CC(C)Cn1cnc2c1c(=O)n(CC(=O)NN)c(=O)n2Cc1ccccc1 | 0.54% | 
Cc1ccc(S(=O)(=O)N2CCc3cc(C(=O)Nc4ccc(Cl)cc4C)ccc32)cc1 | -2.76% | 
CN(C)c1ccnc2sc(C(=O)c3ccccc3)c(N)c12 | -0.214% | 
CCOc1cnc(C(=O)NNC(=O)c2ccccc2Br)o1 | 1.36% | 
O=C(CCc1nc(CN2CCN(S(=O)(=O)c3ccc(Cl)cc3)CC2)no1)N1CCCCC1 | -21.3% | 
O=C(Nc1cc(-c2nn(CC(=O)N3CCCCC3)c(=O)c3ccccc23)ccc1N1CCOCC1)c1ccc(Cl)cc1 | -22% | 
COc1ccccc1CN1CC(C(=O)NCCc2cn[nH]c2)CCC1=O (stereo unspecified) | -17.8% | 
CN1CCN(S(=O)(=O)c2ccc(NC(=S)NC(=O)C3CC3)cc2)CC1 | -7.98% | 
Cc1ccc(N2C(=O)C3CC3C2=O)cc1 (stereo unspecified) | 11% | 
O=C(Nc1cccc(NC(=O)c2ccccc2[N+](=O)[O-])c1)c1ccccc1Cl | -14.8% | 
CN(CC(=O)Nc1cccc(F)c1)C(=O)CC1CCCC1 | -0.65% | 
CC(NC(=O)CCc1cn(Cc2ccccc2Cl)c2ccccc12)c1ccccc1 (stereo unspecified) |  | 23.1 µM (active)
O=C(CC(c1ccccc1)c1ccccc1)NCC(O)c1ccc([N+](=O)[O-])cc1 (stereo unspecified) | -29.9% | 
Cc1cc(C(=O)CSc2nc(N)cc(=O)[nH]2)c(C)n1CCc1ccc(Cl)cc1 |  | 16.4 µM (active)
Cc1cc(C)c(NC(=O)C[N+](C)(C)CC(O)COc2cccc3ccccc23)c(C)c1 (stereo unspecified) |  | 18.4 µM (active)
CN(Cc1ccccc1)C(=O)C(=O)c1cn(CC(=O)N2CCCC2)c2ccccc12 | -19.2% | 
CN1C(=O)c2ccc(C(=O)Nc3ccc(Br)cn3)cc2C1=O | 12.5% | 
CCC(=O)N1c2ccccc2CC1C(=O)N1CCN(c2ccccc2)CC1 (stereo unspecified) | -28% | 
O=C(CCc1nc(CN2CCN(S(=O)(=O)c3ccc(F)cc3)CC2)no1)N1CCCCC1 | -13.9% | 
Cc1cc2nc(-c3ccco3)c(Cc3cccc(F)c3)n2c(C)c1Br |  | 16.4 µM (active)
Cc1nc2cc(NCc3cccs3)ccc2n1C | 0.0187% | 

Compound | activity change, negative = growth inhibition | Potency
COc1ccccc1CNC(=O)CCCCn1c(=O)c2ccccc2n(CC(=O)Nc2cc(Cl)ccc2C)c1=O |  | 10.3 µM (active)
Cc1ccc(SC(CC(=O)c2ccc(C(C)(C)C)cc2)C(=O)O)cc1 (stereo unspecified) |  | 2.91 µM (active)
O=C(CCS(=O)(=O)c1cc(Br)cc2c1N(C(=O)C1CC1)CC2)Nc1ccc(Br)cc1F | -11.8% | 
CC(C)OC(=O)CN1C(=O)C(=O)c2ccccc21 |  | 13 µM (active)
O=S(=O)(c1ccccc1)N1CCc2ccccc21 | -7.81% | 
CCCC(C)c1nnc(NC(=O)C2CC(=O)N(c3ccc(OCC)cc3)C2)s1 (stereo unspecified) | -29.7% | 
C=CCO/N=C(\C)c1c(O)c(C)c(-c2ccccc2)n(-c2ccccc2)c1=O | 4.5% | 
COc1cccc(CNC(=O)CCC(=O)N2CC3CCCN3c3ccccc32)c1 (stereo unspecified) |  | 16.4 µM (active)
CC(=O)Nc1ccc(S(=O)(=O)Nc2ccc(N3CCCCC3)cc2)cc1 |  | 2.91 µM (active)
Cc1nnc(SCC(=O)NCc2ccccc2Cl)c2nn(-c3ccccc3)c(C)c12 |  | 23.1 µM (active)
CCOc1ccc(C(=O)Nc2cc(Cl)ccc2-n2cncn2)cc1OC | 6.08% | 
CCOc1ccc(C(=O)NC2CCN(CC(=O)NCc3cccs3)CC2)cc1 | 0.552% | 
Cc1ccc(S(=O)(=O)n2nc(OC(=O)C(C)(C)C)cc2N)cc1 | -29.9% | 
COc1ccc(CCNC(=S)N2CCN(S(=O)(=O)c3ccc(F)cc3)CC2)cc1 | 3.3% | 
Cc1ccc(N2CCN(C3=NC(=O)/C(=C\c4cccs4)S3)CC2)cc1 | -22.3% | 
CCc1ccccc1NC(=O)NCCN1CCCCC1 | 1.53% | 
COCCCNS(=O)(=O)c1cccc(S(=O)(=O)c2cccc(S(=O)(=O)NCCCOC)c2)c1 | -19.7% | 
O=C(Cc1ccc([N+](=O)[O-])cc1)Nc1ccc(C(=O)N2CCOCC2)cc1 | -10.5% | 
Fc1ccccc1/C=N/n1c(-c2cccnc2)n[nH]c1=S | -23.5% | 
O=c1oc2ccc(C#CC3(O)CCCCC3)cc2cc1-n1cc(-c2ccsc2)nn1 | -28.1% | 
COC(=O)COc1ccc2oc(=O)cc(C)c2c1 | -6.39% | 
O=C(CN1CCN(Cc2ccc(F)cc2Cl)C1=O)NCc1cccs1 | -14.6% | 

Compound | activity change, negative = growth inhibition | Potency
Cc1cc(C)c(C=NNc2nc3c([nH]2)c(=O)n(C)c(=O)n3C)c(C)c1 | 1.78% | 
O=C(CN1CCc2ccccc21)NC(c1ccccc1)c1ccccc1 | -15.6% | 
OCc1ccc(OCCCOc2cccc3cccnc23)cc1 | 5.78% | 
O=c1ccc2cc(S(=O)(=O)Nc3ccccc3F)ccc2o1 | -31.6% | 
CCc1cccc(C)c1Nc1c(-c2ccc(N(C)C)cc2)nc2ncccn12 |  | 10.3 µM (active)
CCOc1ccc(N(CC)C(=O)c2cc3c(=O)oc4ccccc4c3s2)cc1 |  | inactive
Cc1csc(NC(=O)c2ccc(C)s2)n1 | -3.86% | 
CC(C)C(OC(=O)c1cccs1)C(=O)NC1CCCCC1 (stereo unspecified) | -21.2% | 
COc1cc(OC)cc(C(=O)NNC(=O)CCOc2ccccc2OC)c1 |  | inactive
CCCC(O)(CCC)C(=O)NN(C(=O)CCl)c1cccc(C)c1 |  | 5.8 µM (active)
Cn1c(C(=O)N2CCCC(C(=O)NCc3ccccc3)C2)cc2sccc21 (stereo unspecified) | -15.8% | 
COc1ccc(NC(=O)CCCc2nnc3n(CCC(C)C)c(=O)c4sccc4n23)c(OC)c1 | -34.1% | 
CC1(C)CC(=O)C=C(Nc2ccccc2)C1 | 0.545% | 
CCC1(CC)NC(=O)N(CC(=O)OCC(=O)NC(=O)c2ccccc2)C1=O | 2.28% | 
O=C(COc1ccc(Cl)cc1)Nc1ccc(-c2nc3cc(Cl)ccc3o2)c(O)c1 | -19% | 
Cc1ccccc1-c1ccc(Nc2ccc(C(=O)N3CCOCC3)cc2)nn1 | -17.6% | 
CC(C)c1ccc(NC(=O)c2ccc3c(O)c(S(=O)(=O)c4ccccc4)c(=O)[nH]c3c2)cc1 | -26.3% | 
Cn1c(C(=O)NCCCN2CCCCC2)cc2sccc21 | -27.6% | 
Cc1ccc(C)c(NC(=O)C(c2ccccc2)N2CCN(CC(=O)NC3CC3)CC2)c1 (stereo unspecified) | 1.95% | 
COc1ccc(OC)c2[nH]c(=O)c(CCNC(=O)C(=O)c3c[nH]c4ccccc34)cc12 |  | 7.31 µM (active)
O=C(CSc1nc2ccccc2[nH]1)c1cccs1 | -21.9% | 
COCCn1c(CCC(=O)Nc2cc(C)ccc2C)nc2cccnc21 | -22.2% | 

Compound | activity change, negative = growth inhibition | Potency
Cc1ccc(/C=N/NC(=O)C(NC(=O)c2ccccc2)c2n[nH]c(=O)c3ccccc23)cc1 (stereo unspecified) | -9.86% | 
O=C(CCNS(=O)(=O)c1ccccc1)NCCSc1ccc(Br)cc1 | -13.8% | 
CCOCCCn1c(NN)nc2ccccc2c1=O | -24.6% | 
COC(=O)CNC(=O)c1cc(-c2ccncc2)nc2ccccc12 | -24.2% | 
CCOC(=O)c1cnn(Cc2ccccc2Cl)c1N | -12.2% | 
O=C1[C@H]2[C@@H](c3ccc(Cl)cc3)N3C(=O)N(c4cccc(F)c4)C(=O)[C@@]3(Cc3ccccc3)[C@H]2C(=O)N1C1CCCCC1 | -24% | 
CSc1ccccc1NC(=O)CN(C)CC(=O)Nc1cccc(Br)c1 |  | 23.1 µM (active)
Cc1ccc(C)c(S(=O)(=O)N(C)c2ccc(OC(=O)C3CCN(C(=O)c4ccc(F)cc4)CC3)cc2)c1 | -22.1% | 
COc1ccc(N2C(=O)C(Cc3ccccc3)NC2=S)cc1 (stereo unspecified) | 1.43% | 
CCCC(=O)C1=C(N(C)c2ccccc2)CC(C)(C)C(C(=O)OC)C1=O (stereo unspecified) | 1.17% | 
COc1cc(/C=N/NC(=O)c2cc(-c3ccccc3C)nc3ccccc23)cc(OC)c1O |  | 6.51 µM (active)
COCCCNC(=O)COc1cc(C)c(Cl)c(C)c1 | -17.2% | 
CCc1ccccc1NC(=O)CSc1nnc(CCNC(=O)OC(C)(C)C)o1 | -14.5% | 
O=C1CSC(c2ccc(Cl)cc2)N1 (stereo unspecified) | -7.34% | 
COc1cccc(CNCc2c(C(=O)O)n(Cc3ccc(C)cc3)c3cc(C)ccc23)c1OC |  | 16.4 µM (active)
O=C(NNC(=O)C(O)c1ccccc1)NC1CCCCC1 (stereo unspecified) | 9.61% | 
COc1ccc(Sc2ccc(NC(=O)c3cccc(Cl)c3)cc2C#N)cc1 |  | 23.1 µM (active)
CC1CCN(C(NC(=O)c2ccco2)C(=O)c2ccccc2)CC1 (stereo unspecified) | -16.8% | 
